Results from PubChem BioAssay AID2685 (National Center for Advancing Translational Sciences (NCATS), 2010).
The campaign covered roughly 320,000 compounds. About 2,100 (0.66%) were called active. Roughly 53% stayed inconclusive and do not appear here. Calls come from the whole dose curve; as a rule, active = well fitted inhibition curve with a large enough effect in the signal ratio, with a control signal flat (not every such curve was filed as active); inconclusive = small, poorly fitted or top-dose-only effect, or effect the other way, or a change in a side signal; inactive = flat fitted curve, though single readings scatter; the % refers to the signal ratio. This excerpt belongs to a sample that is enriched for actives.

Assay: qHTS Assay for Lipid Storage Modulators in Drosophila S3 Cells;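 for cell number change: cells counted by Cell Tracker Red CMTPX staining in the red channel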
Details: BODIPY lipid droplet fluorescence, 18-24 h, cells fed with added oleic acid; cell number change: measured here: cell count max response; series mostly up to 46.1 µM
Method in brief: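 Drosophila S3 cells loaded with oleic acid (400 uM, as added) and compounds at several concentrations; lipid droplets imaged by 488-nm laser-scanning cytometry, 500–530 nm intensity and object ratio to cell channel. Percent activity normalized to 20 uM Triacsin C.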
Potency is the fitted concentration of half-maximal effect.

Row | SMILES | Potency | cell number change [%]
1 | O=C(Nc1ccc(S(=O)(=O)N2CCCCCC2)cc1)c1ccco1 | inactive | –
2 | COC(=O)c1ccc(-c2c(-c3ccccc3)ncc3cc(F)ccc23)cc1 | inactive | -9.19
3 | Cc1ccc(Cc2cnc(NC(=O)/C(C#N)=C/c3ccc(-c4ccccc4[N+](=O)[O-])o3)s2)cc1 | inactive | -16
4 | COCCCn1c(C)nnc1-c1cnn(-c2ccccc2)c1N | inactive | 22.6
5 | CCOC(=O)N1CCC(NC(=O)c2oc3c(F)cccc3c2C)CC1 | inactive | -4.45
6 | COc1ccc(-c2nc(CSCC(=O)N3CCC(C(N)=O)CC3)c(C)o2)cc1OC | inactive | -1.8
7 | Cc1ccccc1OCc1ccc(C(=O)N2CC(C)OC(C)C2)o1 (stereo not given) | 32.6 µM (active) | 14.8
8 | Cc1csc(NC(=O)c2ccc(Cn3nc(C)c(Br)c3C)o2)n1 | 7.31 µM (active) | -7.94
9 | O=C(CN1C(=O)S/C(=C\c2ccccc2F)C1=O)NC1C=CS(=O)(=O)C1 (stereo not given) | inactive | -3.44
10 | Cc1ccc(CNC(=O)C(N=C2NS(=O)(=O)c3ccccc32)C(C)C)cc1 (stereo not given) | inactive | 10.7
11 | CN(Cc1c(F)cccc1Cl)C(=O)c1ccc2ccccc2n1 | inactive | 19.7
12 | COc1cccc(CNC(=O)COc2cc3c(c4oc(=O)cc(C)c24)CCC(C)(C)O3)c1 | 1.3 µM (active) | -18.8
13 | CC(C)(C)NC(=O)C1CC(=O)N(CCc2ccc(F)cc2)C1 (stereo not given) | inactive | 23
14 | CCOc1ccccc1NC(=O)CSc1nnc(CCC(=O)Nc2ccccc2F)n1C | inactive | -0.293
15 | COc1ccc(C(=O)NCCCc2ccccc2)cc1OC | inactive | -16.4
16 | Cc1ccccc1CNS(=O)(=O)c1c(C)[nH]c(C)c1C(=O)N1CCCCC1 | inactive | -3.58
17 | CCCCC(CC)C(=O)Oc1ccc(O)c(C(C)(C)C)c1 (stereo not given) | 25.9 µM (active) | -29.2
18 | CCN(C(=O)c1cc2c(=O)n3cccc(C)c3nc2n1CCCOC)C1CCCCC1 | 23.1 µM (active) | 8.25
19 | COc1ccc2c(c1)C(=O)N(c1ccccc1)C(=O)C2 | 23.1 µM (active) | -11.7
20 | CCOC(=O)c1cc(C)n(S(=O)(=O)c2ccc(C)cc2)c1C | inactive | -10.7

Row | SMILES | Potency | cell number change [%]
21 | N#Cc1nc(Cc2ccccc2)oc1NCc1ccccc1 | inactive | -21
22 | NC(=O)CSc1cn(CCNC(=O)c2cccs2)c2ccccc12 | inactive | 22.5
23 | Cc1nn(C(C)C(=O)NC2C(=O)N3C(C(=O)O)=C(CSc4nnnn4C)CSC23)cc1Cl (stereo not given) | inactive | -1.98
24 | O=C(CCC(=O)N1CCCC1)Nc1nnc(C(F)(F)F)s1 | inactive | 11.1
25 | O=C(Nc1ccc(F)cc1)c1csc(Cc2ccccc2)n1 | inactive | –
26 | O=C(Nc1ccc(Cl)c([N+](=O)[O-])c1)c1ccco1 | inactive | -24.9
27 | Cc1c(OCC(=O)NCC(O)c2ccccc2)ccc2c3c(c(=O)oc12)CCCC3 (stereo not given) | inactive | -19.4
28 | C=CCN(C(=O)Cn1c(C(=O)OC)cc2oc(C)cc21)c1ccccc1 | inactive | -13
29 | CCC(C(=O)NC1CCCC1)N(Cc1ccccc1Cl)C(=O)c1snc(C(N)=O)c1N (stereo not given) | 0.58 µM (active) | -3.04
30 | COc1ccc(N2CCN(C(=O)CSc3nc4ccccc4c(=O)[nH]3)CC2)cc1 | inactive | -2.61
31 | NC(Cc1ccccc1)C(O)(c1ccccc1)c1ccccc1 (stereo not given) | inactive | -20.2
32 | O=C(NCCN1C(=O)S/C(=C\c2ccc(Cl)c(Cl)c2)C1=O)C1COc2ccccc2O1 (stereo not given) | inactive | –
33 | CCN(CC)S(=O)(=O)c1cc(C(=O)Nc2cc(C)on2)c(Cl)cc1Cl | inactive | -16.4
34 | C=C(C)Cn1c(-c2ccncc2)n[nH]c1=S | inactive | -24.7
35 | CN(C)c1ccc(/C=C/C(=O)c2ccccc2O)cc1 | inactive | –
36 | O=C(COc1ccc([N+](=O)[O-])cc1)Nc1cc(C(=O)O)cc(C(=O)O)c1 | inactive | 11.2
37 | CSc1nnc(N2C(=O)C(O)=C(C(=O)c3ccco3)C2c2ccc(F)cc2)s1 (stereo not given) | inactive | -4.48
38 | O=C(Nc1ccc(Cl)cc1)Nn1cnnc1 | inactive | 8.74
39 | CN1CCN(S(=O)(=O)c2cccc(C(=O)Nc3ccccc3N3CCCC3)c2)CC1 | inactive | 9.72
40 | CCC(OC(=O)c1cccs1)C(=O)NCc1ccc(C)cc1 (stereo not given) | inactive | -0.108

Row | SMILES | Potency | cell number change [%]
41 | Cc1ccc(S(=O)(=O)N2CCN(S(=O)(=O)N3CCC(C)CC3)CC2)c(C)c1 | inactive | 12.8
42 | COc1ccc(N(CC(=O)NCCSC2CCCCC2)S(=O)(=O)c2ccccc2)cc1OC | inactive | -12.6
43 | COc1ccc(Cc2nc3ccc(C(=O)NC(C)c4cn(C)nc4C)cc3o2)cc1 (stereo not given) | inactive | -22.9
44 | CC(=O)c1cc(C(=O)Nc2ccc3ccccc3c2)c(C)o1 | inactive | 16
45 | COc1ccc(S(=O)(=O)N2CCCCC2)cc1NCC(=O)Nc1ccc(C)cc1 | inactive | -1.26
46 | CCCc1nc(NCCO)c(C#N)c2c1CCCC2 | inactive | 7.48
47 | CCCCC(Sc1nc(N)c(NC(=O)c2ccco2)c(=O)[nH]1)C(=O)O (stereo not given) | inactive | -24.3
48 | O=C(COC(=O)c1ccc(Br)c(S(=O)(=O)N2CCOCC2)c1)NCC1CCCO1 (stereo not given) | 0.58 µM (active) | -0.879
49 | CN(CCOc1ccccc1Cl)Cc1ccccc1 | 23.1 µM (active) | -8.5
50 | Cc1ccnc(NC(=O)c2ccc([N+](=O)[O-])s2)c1 | 11.2 µM (active) | -22
51 | CC(C)(C)c1ccc(/C=N/NC(=O)C2CCCC2)cc1 | inactive | -15.9
52 | O=C1c2ccccc2C(=O)N1c1cccnc1 | 25.9 µM (active) | -5.37
53 | Cc1nn(C(C)C(=O)O)c(C)c1[N+](=O)[O-] (stereo not given) | inactive | 3.58
54 | N=C(N)Sc1nc(N2CCCCC2)nc(N2CCCCC2)n1 | inactive | 2.17
55 | Cc1ccc(NC(=O)CN2C(=O)CSC2=O)cc1 | inactive | -1.37
56 | COc1ccccc1NC(=O)CC1C(=O)Nc2ccccc2N1C(=O)c1ccccc1 (stereo not given) | inactive | 5.14
57 | Cc1cc(NC(=O)CSc2ncnc3sc(C)c(C)c23)no1 | inactive | –
58 | COc1ccc(CCC(=O)OCC(=O)Nc2ccccc2)cc1 | inactive | 3.15
59 | COc1cccc(NC2=NC3(CCCCC3)N=C(N)N2)c1 | 6.51 µM (active) | 5.89
60 | CCOc1cc(CNCC2CCCN2CC)cc(Cl)c1OC (stereo not given) | inactive | 12.4
